An excerpt weighted towards active compounds, which were near 2.1% of everything screened.
SIRT5 block: sirtuin-5 (human) deacylase inhibition. Purified SirT5, succinyl-peptide AMC, trypsin-coupled fluorescence. 1.1% of 330,000 active. inhibition, % at 15 µM. Q9NXA8; in the data active means inhibition above about 15%
Casp6 inh: caspase-6 (human) enzyme inhibition | purified caspase-6, Z-VEID-R110 cleavage fluorescence | inhibition, % at 12.5 µM | 0.53% of 350,000 active | P55212;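 active means mean inhibition across replicates at least about 35%, with every replicate also reaching that limit, limit read from the data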
Target sequence (P55212 24-179 limits assumed): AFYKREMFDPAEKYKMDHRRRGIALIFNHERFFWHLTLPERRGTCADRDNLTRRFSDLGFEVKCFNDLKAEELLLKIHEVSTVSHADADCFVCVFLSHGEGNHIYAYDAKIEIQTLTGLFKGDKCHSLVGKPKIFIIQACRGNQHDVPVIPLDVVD
Target sequence (P55212 194-293 limits assumed): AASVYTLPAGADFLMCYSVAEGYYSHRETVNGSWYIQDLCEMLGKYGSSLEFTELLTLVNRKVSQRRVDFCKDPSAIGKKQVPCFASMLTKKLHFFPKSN
ARNT-TACC3 inh: disruptors of human ARNT/TACC3 interaction; 0.66% of 390,000 active; Q9Y6A5; AlphaScreen His-ARNT PAS-B/GST-TACC3 binding, luminescence; TACC3 fragment carries E629A point mutation; inhibition, % at 9.99 µM;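 active means mean inhibition of replicates at least 50% and at least half of replicates each reaching 50%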
NSD2 HMT inh: inhibitors of human histone methyltransferase NSD2. inhibition, % at 12.5 µM. 0.54% of 310,000 active. NSD2 peptide methylation, AlphaScreen, 120 min; in the data active means inhibition above about 50%
PfHsp90 set2: inhibits growth of yeast expressing Plasmodium falciparum Hsp90; S. cerevisiae expressing PfHsp90, BacTiter-Glo ATP, 48 h; yeast lacking PDR1 and PDR3 efflux regulators; inhibition, % at 9.4 µM; 0.32% of 310,000 active; AID 504621;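 active means every replicate shows inhibition above about 80%, whatever the replicate mean, limit read from the data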
AlphaScreen art: AlphaScreen assay artifact in NSD2 counter-screen; shares compounds with NSD2 HMT inh; 9.4% of 1,500 active; AlphaScreen artifact counterscreen, preloaded methylated H4 peptide; AC35, µM (series often up to 10 µM); call rule not given here
Of the large screens only hits and unclear results are named; the others gave an inactive call (follow-up assays come after a bar, where shown).

Cc1ccc(N2C(=O)NC(=O)/C(=C/c3cnn(-c4ccc(C)cc4)c3)C2=O)cc1	NSD2 HMT inh 51 (no result: SIRT5 block, Casp6 inh) | AlphaScreen art inactive
O=C(O)[C@@H]1[C@@H](CO)[C@@H]2Cn3c(ccc(-c4ccncc4)c3=O)[C@H]1N2C(=O)C1CCCCC1	none (no result: NSD2 HMT inh, PfHsp90 set2)
O=C(O)[C@@H]1[C@@H](CO)[C@@H]2Cn3c(ccc(-c4cccnc4)c3=O)[C@H]1N2C(=O)Nc1cc(F)ccc1F	none (no result: NSD2 HMT inh, PfHsp90 set2)
COCCNC(=O)c1c(NC(=O)c2ccco2)n(Cc2ccccc2)c2nc3ccccc3nc12	NSD2 HMT inh 113 (no result: SIRT5 block, Casp6 inh) | AlphaScreen art inactive
Cc1cc(C)cc(N2C(=O)NC(=O)/C(=C\C=C\c3ccco3)C2=O)c1	NSD2 HMT inh 72 | AlphaScreen art inactive
BrCCc1ccccc1	none (no result: SIRT5 block, ARNT-TACC3 inh, NSD2 HMT inh)
CCNC(=S)NCCC1=c2ccccc2=N/C1=C\c1c(O)n(C)c(=O)n(C)c1=O	NSD2 HMT inh 55 | AlphaScreen art inactive
Cc1ccc(N2C(=O)NC(=O)/C(=C/c3ccoc3)C2=O)cc1	SIRT5 block 18, Casp6 inh 85, NSD2 HMT inh 90 | AlphaScreen art inactive
O=C(O)[C@@H]1[C@@H](CO)[C@@H]2Cn3c(ccc(-c4ccc(F)cc4)c3=O)[C@H]1N2CC1CCCCC1	none (no result: NSD2 HMT inh, PfHsp90 set2)
CCC(C)NC(=O)c1c(N)n(CCCOC)c2nc3ccccc3nc12 (stereo unspecified)	NSD2 HMT inh 106 (no result: SIRT5 block, Casp6 inh) | AlphaScreen art inactive
Cn1c(O)c(/C=C2\C=Nc3ccc(Br)cc32)c(=O)n(C)c1=O	none
O=C1NC(=S)NC(=O)C1=Cc1ccc(Br)s1	SIRT5 block 24, NSD2 HMT inh 52, PfHsp90 set2 123 | AlphaScreen art inactive
CSc1ncc(/C=C2/C(=O)NC(=O)N(c3ccc(C)cc3)C2=O)cn1	none
CCCCn1c(NC(=O)c2ccc(Br)o2)c(C(=O)OCC)c2nc3ccccc3nc21	none (no result: NSD2 HMT inh)
CN1CCN(c2ncnc3c2cnn3C)CC1	NSD2 HMT inh 76 | AlphaScreen art inactive
Cc1cc(/C=C2\C(=O)NC(=O)N(c3ccccc3F)C2=O)c(C)n1-c1cc(C(=O)O)cc(C(=O)O)c1	NSD2 HMT inh 62 | AlphaScreen art inactive
CCCC#Cc1ccc([C@@H]2[C@@H](CO)N3CCCCN(C(=O)Cc4ccccn4)C[C@@H]23)cc1	none (no result: NSD2 HMT inh, PfHsp90 set2)
C=CCN1C(=O)C2(C(C(=O)OCC)=C(N)Oc3ccccc32)C2=C1CCCC2=O (stereo unspecified)	none (no result: SIRT5 block, Casp6 inh)
CC1(C)CC(=O)C2=C(C1)NC(=O)C21C(C(=O)OC(C)(C)C)=C(N)Oc2ccc(Br)cc21 (stereo unspecified)	NSD2 HMT inh 62 (no result: PfHsp90 set2) | AlphaScreen art inactive
CN1C(=O)NC(=O)/C(=C/c2ccc([N+](=O)[O-])o2)C1=O	Casp6 inh 56, NSD2 HMT inh 59 (no result: ARNT-TACC3 inh, PfHsp90 set2) | AlphaScreen art inactive
COC(=O)[C@@H]1[C@@H](CO)[C@@H]2Cn3c(ccc(-c4ccccc4F)c3=O)[C@H]1N2C(C)=O	none (no result: NSD2 HMT inh, PfHsp90 set2)
CCN1C[C@]2(CO)CC[C@H](OC)[C@@]34C2[C@H](OC)[C@@](O)(C13)[C@@]1(O)C[C@H](OC)[C@H]2C[C@@H]4[C@@H]1[C@H]2OC	SIRT5 block 24, NSD2 HMT inh 57 | AlphaScreen art inactive
CNCCCc1ccccc1	NSD2 HMT inh 103 (no result: SIRT5 block, Casp6 inh, PfHsp90 set2) | AlphaScreen art inactive
COC(=O)[C@@H]1[C@@H](CO)[C@@H]2Cn3c(ccc(/C=C/c4ccccc4)c3=O)[C@H]1N2C(=O)C1CCC1	none (no result: NSD2 HMT inh, PfHsp90 set2)
COCCCNC(=O)c1c(NC(=O)c2ccccc2Cl)n(Cc2ccccc2)c2nc3ccccc3nc12	none (no result: SIRT5 block, Casp6 inh)
O=C(Cc1cccnc1)N1CCCCN2[C@H](C1)[C@H](c1ccc(C#CC3(O)CCCC3)cc1)[C@@H]2CO	none (no result: NSD2 HMT inh, PfHsp90 set2)
CCCCn1c(NS(=O)(=O)c2ccccc2)c(C(=O)OCC)c2nc3ccccc3nc21	NSD2 HMT inh 99 (no result: SIRT5 block, Casp6 inh) | AlphaScreen art inactive
CN1C(=O)/C(=C\c2ccc(Br)s2)C(=O)NC1=S	none
COC(=O)[C@@H]1[C@@H](CO)[C@@H]2Cn3c(ccc(C4=CCCCC4)c3=O)[C@H]1N2Cc1cccnc1	none (no result: NSD2 HMT inh, PfHsp90 set2)
O=c1[nH]c(=S)[nH]c(O)c1N=Nc1cc(S(=O)(=O)Nc2ccc(Cl)cc2)ccc1Cl	NSD2 HMT inh 66 | AlphaScreen art inactive
Cc1ccc(/C=C2/C(=O)NC(=O)N(C)C2=O)cc1	none
CCc1ccc(N2C(=O)NC(=O)/C(=C\C=C\c3ccco3)C2=O)cc1	Casp6 inh 54, NSD2 HMT inh 54 | AlphaScreen art inactive
O=C(Cc1ccccn1)N1CCCCN2[C@H](CO)[C@H](c3ccc(-c4ccccc4F)cc3)[C@H]2C1	none (no result: NSD2 HMT inh, PfHsp90 set2)
NS(=O)(=O)c1ccc(N=Nc2c(O)[nH]c(=S)[nH]c2=O)cc1	none

From PubChem BioAssay
